Assay outcomes from PubChem BioAssay.
An excerpt weighted towards active compounds, which were near 9.3% of everything screened.
ELG1 genotox: inducers of genotoxicity in HEK293T ELG1-luciferase cells; Potency, µM (top dose mostly 46 µM), for inactives: at the highest dose activity change, positive = activation, hits mostly activators; actives 1.3% (n = 330,000); AID 504466; HEK293T ELG1-luciferase reporter, luminescence, 16 h; note: % of control where 0% means no effect; nearly all actives have a fitted effect of over 60% in size
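DMSO vehicle served as control against compound-treated ELG1-luciferase HEK293T cells; exposure lasted 16 hr at 37 °C and 5% CO2, followed by ONE-Glo luminescence detection after 30 min.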
ELG1 repair inh: inhibitors of ELG1-dependent DNA repair in HEK293T cells; HEK293T ELG1-luciferase reporter, luminescence, 16 h; DNA damage induced by 5-fluorouridine; Potency, µM (top dose mostly 46.1 µM), for inactives: at the highest dose activity change, negative = inhibition, actives largely listed as inhibitors; actives 2.3% (n = 330,000); AID 504467; note: % is set by controls: 0 for no effect and ±100 for the full control effect; nearly all actives have a fitted effect of over 55% in size
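Quantitative HTS, concentration-response format. 2,000 cells/well co-treated with 5-fluorouridine and compound, 16 hr in 5% CO2 at 37 °C; ONE-Glo luminescence read after 30 min.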
NPC1 promoter act: activates the NPC1 promoter; Huh7 NPC1 promoter luciferase reporter, 24 h; Potency, µM (doses to about 9.22 µM), without a hit: at the highest dose activation, hits mostly activators; actives 2.4% (n = 320,000); note: % of control where 0% means no effect; nearly all actives have a fitted effect of over 60% in size
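Stably transfected Huh7 (NPC1 promoter→luciferase), 1500 cells/well in Opti-MEM + 10% FBS, 2 h settle, then compound 24 h at 37 °C. Luminescence after 10 min with Amplite reagent.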
SMN2 splice enh: increases expression of the SMN2 splice variant | HEK293 SMN2-luciferase splicing reporter, luminescence, 30-36 h | Potency, µM (series often up to 46.1 µM), inactives show top-dose activity change, positive = activation, most hits filed as activators | AID 1458 | actives 2.8% (n = 210,000); note: % of control where 0% means no effect; nearly all actives have a fitted effect of over 55% in size
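HEK293 cells carry an SMN2 […]–luciferase reporter in which exon 7 inclusion puts luciferase in frame. Cells were plated 10-12 h before compound addition, then incubated 30-36 h at 37C. ONE-Glo luminescence was read; sodium butyrate at 4.5 mM final served as control.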
FLuc modulator: inhibits or activates purified firefly luciferase, miR-21 counter-screen | P08659 | actives 6.9% (n = 360,000) | purified FLuc, Km substrates, luminescence inhibition | Potency, µM (top dose mostly 57.5 µM), inactives show at the top dose activity change, negative = inhibition, most hits filed as inhibitors | AID 588342;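 note: plate controls were vehicle for no effect and reference inhibitor for full effect; nearly all actives have a fitted effect of over 55% in size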
Target sequence (P08659 whole entry, looked up): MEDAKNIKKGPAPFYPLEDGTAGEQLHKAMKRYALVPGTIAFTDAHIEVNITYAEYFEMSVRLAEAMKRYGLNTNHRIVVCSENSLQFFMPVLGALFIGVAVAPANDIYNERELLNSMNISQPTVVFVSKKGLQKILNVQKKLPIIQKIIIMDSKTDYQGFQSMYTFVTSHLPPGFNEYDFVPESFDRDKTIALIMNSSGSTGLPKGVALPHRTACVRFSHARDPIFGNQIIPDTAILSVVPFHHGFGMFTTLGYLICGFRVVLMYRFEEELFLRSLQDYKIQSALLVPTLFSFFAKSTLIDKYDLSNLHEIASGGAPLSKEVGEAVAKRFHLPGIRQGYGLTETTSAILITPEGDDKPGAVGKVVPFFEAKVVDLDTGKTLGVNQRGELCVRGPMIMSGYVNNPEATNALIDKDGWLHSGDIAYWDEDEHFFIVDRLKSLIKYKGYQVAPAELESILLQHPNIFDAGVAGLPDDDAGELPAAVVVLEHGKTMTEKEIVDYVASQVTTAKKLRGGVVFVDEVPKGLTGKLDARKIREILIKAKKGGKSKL
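Purified P. pyralis luciferase, 10 nM final, with Km-level 10 uM D-luciferin and 10 uM ATP in 50 mM Tris acetate pH 7.5, 10 mM Mg acetate, 0.01% Tween-20, 0.05% BSA; 6-point qHTS titration about 60 µM downward; luminescence read.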
Rab9 prom act: activators of Rab9 promoter. Huh7 Rab9 promoter-luciferase reporter, luminescence, 24 h. Potency, µM (top dose mostly 9.22 µM), for inactives: at the top dose activation, negative = inhibition, hits mostly activators. actives 2.8% (n = 320,000). AID 485297; note: % of control where 0% means no effect; nearly all actives have a fitted effect of over 60% in size
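Measured in stably transfected Huh7 cells bearing a Rab9 promoter–luciferase construct: 24 h compound treatment at 37 °C, followed by luminescence detection.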
Active calls of the source: *; ? = inconclusive; / = no result given; [ ] = remark or other dose. Calls come from the whole dose curve; as a rule, active = well fitted curve in the direction sought with a large enough effect; inconclusive = small, poorly fitted or top-dose-only effect, or another doubt; inactive = no such curve, though single readings can be large; an effect the other way counts as inactive or inconclusive. Potency is the fitted concentration of half-maximal effect.

SMILES	ELG1 genotox	ELG1 repair inh	NPC1 promoter act	SMN2 splice enh	FLuc modulator	Rab9 prom act
Nc1ncc(Br)cc1N=Cc1ccccc1	?	?	21%	13µM*	3.4µM*	3.5µM*
CCNc1nc(NCC)nc(-n2nc(C)cc2C)n1	?	?	11%	4%	1%	1%
O=C(O)c1cccc(N2C(=O)c3ccc(C(=O)c4cccc([N+](=O)[O-])c4)cc3C2=O)c1	-2%	3%	17%	/	1%	-6%
O=C1CCCN1CCCNc1ncnc2c1cnn2-c1ccc(Cl)cc1	18µM*	?	?	-35%	17µM*	?
C(=C\c1ccccc1)/C=N/Nc1ccc2nncn2n1	5%	?	?	/	-13%	-4%
COc1cc(N)ccc1NC(=O)c1cc2ccccc2o1	?	?	4µM*	/	11µM*	3.2µM*
O=C(NN=C1CCCCCC1)c1cc(-c2ccccc2)nc2ccccc12	2%	5%	-9%	13%	17µM*	-4%
Cc1cc(C)cc(OCC(=O)OCC(=O)N(CC(C)C)c2c(N)n(Cc3ccccc3)c(=O)[nH]c2=O)c1	0%	12%	2%	/	-2%	-3%
CCN(CC)c1ccc(C(=O)OCC(=O)Nc2ccc3[nH]c(=O)[nH]c3c2)cc1	3%	-11%	-1%	2%	19µM*	-4%
O=C(CSc1nnc(-c2ccccn2)o1)Nc1ccccc1Cl	?	?	?	/	0%	0.56µM*
CSc1ccc(/C=C/C(=O)OCC(=O)N(C)CCC#N)cc1	5%	-7%	3%	8%	-17%	2%
Cc1ccc(-n2ncc3c(N(C)Cc4ccccc4)ncnc32)cc1	/	/	/	/	0.67µM*	/
CCOc1ccc2nc(N3CCCCCC3)sc2c1	?	?	1.1µM*	7.9µM*	1.1µM*	1µM*
C=CCn1c(COc2ccccc2)nc2ccccc21	4%	?	14%	/	27µM*	16%
O=C1c2ccccc2NC(c2ccccc2)N1/N=C/c1ccccc1 (configuration not stated)	20%	?	2.5µM*	25µM*	?	2.5µM*
CCOc1cnc(-c2ccc(Cl)cc2)o1	9%	?	0%	16%	21µM*	15%
C=CCN1c2ccccc2[C@]23C[C@@H](C(=O)OC)N(C(=O)NCCC)C2=NC(C(=O)OC)=C(C(=O)OC)[C@H]13	0%	7%	-6%	/	-1%	-7%
COc1ccc(S(=O)(=O)N2CCCC(C(=O)Nc3cccnc3)C2)cc1Cl (configuration not stated)	-8%	23µM*	-4%	-57%	-1%	-16%
O=C(c1ccc(-c2ccc([N+](=O)[O-])cc2)o1)N1CCN(S(=O)(=O)c2cccs2)CC1	0%	?	-3%	/	7%	-12%
COc1cccc(NC(=O)Nc2ccc3c(c2)nnn3C)c1	10%	?	?	18µM*	6.7µM*	?
Cc1ccc(Nc2n[nH]c(C)c2[N+](=O)[O-])cc1C	?	?	1.6µM*	11µM*	3µM*	1.1µM*
CCOC(=O)c1scc(-c2ccccc2)c1S(=O)(=O)Nc1cc(Cl)c(OC)cc1OC	/	/	/	/	-13%	/
Cc1ccc(-n2ncc(Cl)c2C(=O)NCc2ccccc2)cc1	?	?	?	/	11µM*	?
CC1=NN(C(N)=S)C(=O)C1N=Nc1ccccc1Cl (configuration not stated)	9%	?	17%	/	?	15%
Oc1ccc(/C=N/Nc2ccccc2)cc1	9%	7%	-1%	-6%	-16%	11%
SMILES	ELG1 genotox	ELG1 repair inh	NPC1 promoter act	SMN2 splice enh	FLuc modulator	Rab9 prom act
COc1ccc(NC(=O)CN(C)C(=O)CNC(=O)c2ccc3ccccc3c2)cc1	14%	?	26%	/	24µM*	?
Cn1cccc1C(=O)NCCc1ccc(Cl)cc1	?	?	2.8µM*	/	15µM*	2.5µM*
COc1ccc(C(=O)c2cn(CC(=O)Nc3ccc4c(c3)OCCO4)c3ccc(OC)cc3c2=O)cc1	/	/	/	-15%	-16%	/
COc1ccc(N2CCN(C(=O)CCCSc3nc4ccccc4[nH]3)CC2)cc1	-15%	23µM*	-1%	-67%	3%	-2%
Cc1c(Cl)cccc1Nc1nc(NCCO)c2ccccc2n1	-3%	6%	4%	/	15µM*	-4%
COc1ccccc1C(=O)Oc1ccccc1C(=O)Nc1ccccc1	-1%	?	15%	/	?	26%
O=c1[nH]c(=O)n(C2OC(CO)C(O)C2O)cc1Br (configuration not stated)	-2%	-4%	1%	/	0%	1%
COc1ccc(C(CC(=O)Nc2cc(OC)c(OC)c(OC)c2)N2Cc3ccccc3C2=O)cc1 (configuration not stated)	/	/	/	/	-11%	/
CN1CCS/C1=C/C=C1\SC(=S)N(CC(=O)O)C1=O	-1%	14%	0%	/	15µM*	-2%
O=C(COc1ccc(-c2ccccc2)cc1)N/N=C/c1ccccc1Br	-1%	6%	-3%	0%	?	-1%
CC(C)=CCC/C(C)=C/CC/C(C)=C/CSCC(=O)O	/	/	/	-7%	/	/
COc1ccc(C(=O)NCCS(=O)(=O)N2CCOCC2)cc1	3%	-1%	-5%	/	-3%	3%
COc1ccc(Nc2nc(-c3ccccc3)c3ccccc3n2)cc1	-8%	?	-1%	-23%	-18%	-1%
O=C(Nc1ccncc1)C1CCN(S(=O)(=O)c2cccs2)CC1	-4%	-11%	-3%	-14%	-3%	1%
CCc1ccn2cc(-c3ccc4c(c3)OCO4)nc2c1	0.18µM*	?	?	/	0.06µM*	?
O=C(Nc1sc2c(c1C(=O)O)CCCCC2)c1ccccc1	-2%	?	2.8µM*	/	4.8µM*	0.89µM*
CCCCCC(=O)Nc1cccc(C2=NOC3(C2)C[C@@H](C(N)=O)N(C(=O)c2cc([N+](=O)[O-])cc([N+](=O)[O-])c2C)C3)c1 (some centres not stated)	-1%	?	-5%	/	-17%	-4%
O=C(Nc1sc2c(c1C(=O)O)CCC2)c1ccc(F)cc1	1%	6%	18%	-10%	17µM*	29%
Cc1ccc(C)c(C(=O)COC(=O)CN2C(=O)C3C4C=CC(C4)C3C2=O)c1 (configuration not stated)	1%	27%	2%	/	-5%	-2%
CCOC(=O)N1CCC(N2Cc3cccc(C(=O)Nc4ccc(OC)c(OC)c4)c3C2=O)CC1	-12%	?	8%	-1%	15µM*	5%
COc1cccc2sc3ccc(C#Cc4ccc(N)cc4)cc3c(=O)c12	?	?	3.5µM*	/	4.8µM*	2.5µM*
Cc1ccc(N(C(=O)CCl)C(C(=O)NC2CCCCC2)c2cccnc2)cc1C (configuration not stated)	-14%	9.2µM*	-39%	-43%[1.84 µM]	8%	-40%
